Compound activity from PubChem BioAssay.
HCV inhibitor: HCV inhibition. Huh7.5.1 HCVcc-Cre infection, luciferase reporter, 44 h. Potency, µM (series often up to 41.8 µM), for inactives: at the top dose activity change, negative = inhibition, actives largely listed as inhibitors. hit rate 3.4% among 340,000. AID 651820; active = well fitted inhibition curve with a large enough effect; inconclusive = small, poorly fitted or top-dose-only effect, or another doubt; inactive = no such curve, though single readings can be large or run the other way; also: potency is read from the fitted curve at half-maximal effect
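HCVcc-Cre virus at an moi near 0.5 was added right after compound to cells cultured 4 h from seeding (1,000 cells/well). Luciferase activity was determined 44 h later, 15 min after substrate addition at RT.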
Vaccinia mCherry: inhibitors of vaccinia virus infection (mCherry reporter signal); Potency, µM (titrated, usually from 36.5 µM), without a hit: at the highest dose activity change, negative = inhibition, usual class: inhibitors; hit rate 0.63% among 310,000; Vaccinia virus mCherry reporter infection, fluorescence; AID 720579; calls by dose curve; tested in A549 cells; also: potency is read from the fitted curve at half-maximal effect; nearly all actives have a fitted effect of over 35% in size
Lassa entry inh: inhibitors of Lassa virus binding or cell entry. Lassa virus pseudotype entry inhibition, cell reporter. Potency, µM (highest dose often 37.9 µM), for the others: at the top dose activity change, negative = inhibition, hits mostly inhibitors. hit rate 1.2% among 300,000. AID 540256; calls by dose curve; tested in HEK293 cells; also: potency is read from the fitted curve at half-maximal effect; nearly all actives have a fitted effect of over 50% in size
HCMV antiviral: inhibitors of human cytomegalovirus | HFF cells, HCMV-luciferase reporter, 72 h; stronger effect = lower value | activity change, negative = inhibition, % at 57.5 µM | hit rate 4.5% among 410,000 | AID 1259415; in the data active = activity change below about -60%; inconclusive = no clear call, values can overlap the other calls; inactive = above about -39%
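HFF cells seeded 16 h at 37C, treated with compounds, infected with luciferase-reporter HCMV at MOI 1 PFU/cell; luciferase read at 72 h post infection, normalized to buffer-only and Salinomycin controls.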
VACV Venus inh: vaccinia inhibition (Venus reporter); Vaccinia virus Venus reporter expression, fluorescence; hit rate 0.46% among 330,000; AID 720580; Potency, µM (titrated, usually from 36.5 µM), inactives show top-dose activity change, negative = inhibition, actives largely listed as inhibitors; calls by dose curve; tested in A549 cells; also: potency is read from the fitted curve at half-maximal effect; nearly all actives have a fitted effect of over 30% in size
MARV entry inh: Marburg virus entry inhibition; Marburg virus pseudotyped entry inhibition, cell reporter; Potency, µM (top dose mostly 37.8 µM), for the others: at the top dose activity change, negative = inhibition, actives largely listed as inhibitors; hit rate 1.8% among 300,000; AID 540276; calls by dose curve; tested in HEK293 cells; also: potency is read from the fitted curve at half-maximal effect
Active calls of the source: *; i = inactive; ? = inconclusive; . = no result given; [ ] = dose if it differs, or a comment. A selection: hits, their analogues and other compounds. The true share with any hit is near 7.8%. % is scaled to controls: 0 for no effect and ±100 for the full control effect.

SMILES	HCV inhibitor	Vaccinia mCherry	Lassa entry inh	HCMV antiviral	VACV Venus inh	MARV entry inh
Cc1cc(Cl)ccc1NC(=O)COC(=O)c1cc([N+](=O)[O-])ccc1N1CCOCC1	2.51µM*	i	-0.8%	-23.8	-16.5%	?
Cc1c(C(=O)Nc2ccc(-n3c(C)nc4ccccc4c3=O)cc2)cccc1[N+](=O)[O-]	.	-6.7%	5.7%[46.1 µM]	-23.2	-14.5%	.
C#CCOCCOCCOCCNc1nc(N2CCN(C(=O)CCCCCCCCCCNC(=O)[C@H]([C@@H](C)CC)n3cc(CCCCN=C(N)N)nn3)CC2)nc(N2CCN(C(=O)CCCCCCCCCCNC(=O)[C@H](CCCCN)n3cc(C)nn3)CC2)n1	?	?	.	.	7.08µM*	.
O=[N+]([O-])c1ccc(N2CCCC(C(F)(F)F)C2)c2ccncc12 (stereo not given)	10µM*	2.82µM*	?	-12.3	7.94µM*	?
Cc1[nH]n(-c2ccccc2)c(=O)c1C(=O)c1ccccc1	1.6%	i	?	57.6	-11.0%	-28.7%[46.1 µM]
Cc1ccnc(NC(=O)c2ccc(OCC3CCCO3)cc2)c1 (stereo not given)	-1.1%	-12.2%	6.31µM*	3.5	-9.9%	3.55µM*
CC1=NN(c2ccc([N+](=O)[O-])cc2)C(=O)/C1=C\N(C)C	15.5%	-22.5%	7.3%	3.6	-10.2%	7.8%
Cc1cc(C(=O)CSc2nn(-c3ccccc3)c(=S)s2)c(C)n1Cc1ccco1	?	.	-22.4%	20.4	.	-27.3%
CCC(=O)Nc1cccc(C2=NOC3(C2)C[C@@H](C(N)=O)N(C(=O)CC(c2ccccc2)c2ccccc2)C3)c1 (stereo not given in full)	-13.9%	-1.7%	.	-66.7*	-14.2%	.
CCOc1ccc(S(=O)(=O)N(C)CCO)cc1-c1nc2c(C(C)(C)C)nn(C)c2c(=O)[nH]1	?	-26.5%	2.82µM*	-13.4	-24.1%	-31.5%
CC1=C(C(=O)OCc2ccccc2)C(c2ccccc2OS(=O)(=O)c2ccc([N+](=O)[O-])cc2)NC(=O)N1CCCC(=O)O (stereo not given)	6.7%	?	.	13.8	?	.
N#Cc1cc2c(nc1SCC(=O)Nc1cccc(C(F)(F)F)c1)C1CCN2CC1	.	-28.3%	-36.3%[46.1 µM]	?	-22.6%	-9.0%[46.1 µM]
CCn1c(=O)c2cc(C(=O)N3CCN(c4cccc(OC)c4)CC3)sc2c2ccccc21	.	-12.5%[7.34 µM]	?	7.4	-7.9%[7.34 µM]	?
CCOC(=O)c1cc(C)n(CC2CCC(C(=O)Nc3ccc(OCC)cc3)CC2)c1C (stereo not given)	.	-21.8%	8.3%[46.1 µM]	-60.6*	-23.5%	.
COc1ccc(NC(=O)Cc2cccs2)cc1S(=O)(=O)N1CCCCC1	-4.6%	-4.5%	1µM*	-5.8	-17.1%	-23.9%
CCCCCCSc1cc(-c2nc3cc(C)ccn3c2NC2CCCCC2)ccc1OC	-19.3%	-23.6%	.	47.5	-28.7%	.
Nn1c(SCc2cccc(Cl)c2)nnc1-c1ccncc1	5.7%	i[7.34 µM]	-1.8%	-6.9	-5.5%[7.34 µM]	-1.9%[46.1 µM]
Cc1cc(C)c2nc(Cl)c(CN(Cc3ccco3)C(=O)Nc3ccccc3C)cc2c1	?	-25.9%	?	-62.7*	?	?
Cc1cc(C)c2oc(C(=O)Nc3sc4c(c3C(=O)NCc3ccco3)CCCC4)cc(=O)c2c1	.	11.6%	0.6%[46.1 µM]	4.8	-5.4%	7.2%[46.1 µM]
CCCCCCN(C(=O)CCCCCN1C(=O)NC(c2cccc([N+](=O)[O-])c2)C(C(=O)OCc2ccccc2)=C1C)C(C(=O)NCCCC)c1ccc(OCC(=O)OC)c(C(=O)OC)c1 (stereo not given)	.	.	.	-73.9*	.	.
CC(=O)Nc1ccc(N2CCCC(C)C2)c([N+](=O)[O-])c1 (stereo not given)	3.16µM*	?	-0.5%	?	-16.5%	5.1%
Cc1cc(Nc2ccccc2)nc(NCc2ccccc2)n1	?	-31.0%	?	-66.5*	?	?
COc1ccc(NC(=O)c2cccn(Cc3ccc(Cl)cc3)c2=O)c(OC)c1	.	-2.3%	?	-69.6*	?	.
CC(C)c1ccc(Nc2n[nH]c(=S)s2)cc1	.	-0.7%	.	133.3	1.5%	.
CCCCN(CC)CCNC(=O)Cn1c(=O)c2cccn2c2cccnc21	.	-10.5%	-2.3%[46.1 µM]	?	-8.4%	.
SMILES	HCV inhibitor	Vaccinia mCherry	Lassa entry inh	HCMV antiviral	VACV Venus inh	MARV entry inh
COCCn1c(=O)[nH]c(=O)c2cc(C(=O)c3cc(Cl)ccc3O)cnc21	1.78µM*	-3.8%	?	.	-4.0%	-25.7%[46.1 µM]
Cc1ccc(C)c(OCc2cc(C(=O)NC3CCN(Cc4ccccc4)CC3)no2)c1	6.31µM*	.	.	-85.3*	.	.
Cc1ccnc2c1ccc1ccccc12	15.3%	5.4%	.	-5.9	-5.4%	.
OCCN1CCN(CC(O)COc2ccc(C34CC5CC(CC(C5)C3)C4)cc2)CC1 (stereo not given)	12.6µM*	-25.6%	?	-95.7*	?	?
CCOc1cc(OCC)cc(C(=O)N2CCC[C@H]2C(=O)N2CCC[C@H]2C(=O)N(C)Cc2ccccc2)c1	.	i	.	9.5	1.4%	.
Nc1nc(Cl)nc2c1ncn2C1CC(O)C(CO)O1 (stereo not given)	-12.0%	2.51µM*	.	-1.9	?	.
Cn1c(=O)cc(SCC(=O)N2CCN(c3ccccc3F)CC2)c2cc(Cl)ccc21	.	-5.9%	-21.9%[46.1 µM]	-6.4	-0.1%	0.9%[46.1 µM]
C=C(C(=O)c1ccccc1)C(C(=C)C(=O)c1ccccc1)c1ccc(OC)cc1	3.55µM*	.	.	-99.8*	.	.
CCOC(=O)c1c(C)c(-c2ccccc2)n(CC(=O)Nc2cc(C)cc(C)c2)c1C	.	-16.4%	.	-96.8*	?	21.1%[46.1 µM]
COc1cc2nc(NC3CCN(C)CC3)nc(NC3CCN(C)CC3)c2cc1OC	.	-7.2%	.	.	-19.6%	.
CC1=CC[C@@H](COc2ccccc2)O[C@@]2(C1)C(=O)N(Cc1ccccc1C(F)(F)F)c1cccc(Br)c12	.	.	.	.	.	-6.8%[14.2 µM]
CC[C@]12c3[nH]c4cc(CCC(=O)N(C)C)ccc4c3CCN1C(=O)[C@@H](CC(=O)NCCc1ccccn1)C[C@@H]2C(=O)N1CCN(C(=O)c2ccco2)CC1	-18.1%[8.37 µM]	-3.1%	.	27.4	2.5%	-2.9%
COc1ccc(-c2coc3c(C)c4oc(=O)c(CCC(=O)O)c(C)c4cc23)cc1	2.51µM*	-28.8%	?	.	-12.1%	-22.3%
NC(=O)N=Nc1c2[nH]c3ccccc3nc-2c2ccccc12	?	i	?	-98.8*	-11.7%	?
Cc1cccc(/C=C2/Sc3ccc(C(=O)NCCCN4CCOCC4)cc3NC2=O)c1	.	.	.	-30.5	.	.
CCc1ccc(NC(=O)CSC2=C(C#N)C(c3ccc4c(c3)OCO4)CC(=O)N2)cc1 (stereo not given)	11.2µM*	-2.7%	0.0%	-77.0*	-16.5%	-2.5%
COC(=O)c1cc(S(=O)(=O)N2CCC(c3cc(OC)ccc3OC)C2)c[nH]1 (stereo not given)	6.31µM*	.	.	?	.	.
O=C(CN1C(=O)c2cccc3cccc1c23)NCc1ccc2c(c1)OCO2	-17.8%	.	9.2%	47.5	.	-16.1%
O=C1CC(NCc2cccs2)C(=O)N1c1ccc(Cl)cc1 (stereo not given)	2.7%	.	3.1%	-27.2	-11.5%	-17.6%[46.1 µM]
CCC(CC)C(=O)c1c[nH]c(C(=O)NCC2CCCO2)c1 (stereo not given)	14.7%	-10.5%	7.08µM*	2.1	-6.8%	0.8%
Cc1cc(Nc2cc(F)ccc2C)nc(-n2nc(C)cc2C)n1	.	-12.5%[7.34 µM]	?	-80.0*	-15.6%[7.34 µM]	.
CC1C(=O)C(C)(C)C(=O)OC1c1ccccc1 (stereo not given)	6.5%	.	.	-38.7	.	.
CCOc1ccc(C(C(=O)NCC2CCCO2)N(C(=O)c2snc(C(N)=O)c2N)c2ccc3c(c2)OCCO3)cc1 (stereo not given)	?	-18.4%	?	-7.8	12.1%	?
